# High-throughput results (PubChem BioAssay)
# In the library only some 19% were active in any assay of this set; here they are far more common.
# HT1080 IDH1KD tx: qHTS for induction of synthetic lethality in tumor cells producing 2HG: qHTS for the HT-1080-IDH1KD cell line | 360,000 tested, 2% active | HT-1080 IDH1 knockdown viability, ATP luminescence, 48 h | AID 686971, 2013 | Potency, µM (top dose mostly 46.1 µM), for the others: top-dose activity, negative = toxicity, actives largely listed as cytotoxic;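 also: 0% = DMSO wells and -100% = cell-free medium wells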
#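 Cytotoxicity counter-line: IDH1KD HT-1080, 48 h, CellTiter-Glo. Curves classed by r2, magnitude and activity.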
# TDP1 cell noCPT: qHTS for Inhibitors of human tyrosyl-DNA phosphodiesterase 1 (TDP1): qHTS in cells in absence of CPT; DT40 Tdp1-/- hTDP1 cells, no CPT, ATP luminescence, 48 h; Potency, µM (titrated, usually from 46.2 µM), for the others: at the top dose activity change, negative = growth inhibition, hits mostly inhibitors; 420,000 tested, 15% active; AID 686978, 2013; also: nearly all actives have a fitted effect of over 55% in size
#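 Growth kinetics read by CellTiter-Glo luminescence after ≥48 hr at 37 °C. Cells: DT40 Tdp1-/- stably carrying human TDP1, 400 per well, compound exposure in the absence of CPT (DMSO vehicle).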
# HT1080-NT tox: qHTS for induction of synthetic lethality in tumor cells producing 2HG: qHTS for the HT-1080-NT fibrosarcoma cell line. 360,000 tested, 1.6% active. HT-1080-NT fibrosarcoma viability, CellTiter-Glo ATP luminescence, 48 h. Potency, µM (doses to about 46.1 µM), for the others: top-dose activity, negative = less viability, most hits filed as cytotoxic. AID 686970, 2013;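 also: NT is the 2HG producing partner of a matched IDH1 knockdown line; 0% = DMSO-treated cells and -100% = media-only wells without cells; nearly all actives have a fitted effect of over 55% in size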
#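 Toxicity toward the 2HG-producing NT line was scored as %Activity, normalised to DMSO and no-cell wells, from CellTiter-Glo luminescence after 48 hours' treatment.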
# KB-V1 MDR tox: qHTS assay for MDR1-selective chemotherapeutics: Primary screen using the drug-selected MDR subline cells KB-V1. KB-V1 MDR cells viability, CellTiter-Glo, 72 h. 400,000 tested, 3.4% active. Potency, µM (doses to about 46.1 µM), most hits filed as cytotoxic; also: nearly all actives have a fitted effect of over 60% in size
#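 Drug-selected KB-V1 cells, grown in DMEM lacking phenol red with 10% FBS, receive compound titrations; after three days at 37 degrees C, surviving cell ATP is quantified by CellTiter-Glo luminescence and responses normalized and curve-fitted.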
# DT40 TDP1 CPT: qHTS for Inhibitors of human tyrosyl-DNA phosphodiesterase 1 (TDP1): qHTS in cells in presence of CPT. chicken DT40 Tdp1-/-;hTDP1 cells + 20 nM CPT, ATP luminescence, 48 h. Potency, µM (top dose mostly 46.2 µM), for the others: at the top dose activity change, negative = growth inhibition, most hits filed as inhibitors. 420,000 tested, 12% active; also: nearly all actives have a fitted effect of over 55% in size
#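 Chicken DT40 Tdp1-/- cells stably complemented with human TDP1 were seeded at 400 cells/well in medium containing 20 nM camptothecin, exposed to pin-transferred compounds, and grown at 37 °C for at least 48 hr. Viability was read as ATP luminescence.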
# KB-3-1 tox: qHTS assay for MDR1-selective chemotherapeutics: Primary screen using the parental adenocarcinoma cell KB-3-1; AID 1347075, 2019; KB-3-1 viability, CellTiter-Glo ATP luminescence, 72 h; Potency, µM (titrated, usually from 46.1 µM), hits mostly cytotoxic; 400,000 tested, 1.4% active; also: nearly all actives have a fitted effect of over 60% in size
#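 KB-3-1 cells, DMEM (no phenol red) + 10% FBS; compound by pin transfer, 72 h, 37 °C. Readout: CellTiter-Glo luminescence after 10 min. Data normalized, curve-fitted.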
# * = called active by the depositor; i = inactive; u = inconclusive; x = no result given. Calls follow the shape of the dose curve; as a rule, active = well fitted curve in the direction sought with a large enough effect; inconclusive = small, poorly fitted or top-dose-only effect, or another doubt; inactive = no such curve, though single readings can be large; an effect the other way counts as inactive or inconclusive. Unless noted, % is scaled to controls: 0 for no effect and ±100 for the full control effect; potency is read from the fitted curve at half-maximal effect.
SMILES,HT1080 IDH1KD tx,TDP1 cell noCPT,HT1080-NT tox,KB-V1 MDR tox,DT40 TDP1 CPT,KB-3-1 tox
CC(C)c1ccc2oc(=O)cc(CN3CCOCC3)c2c1,-6.0%,-8.4%,-6.2%,i,-7.5%,i
Cc1nc(N2CCOCC2)c2c(C(=O)N(C)c3ccccc3)c(C)oc2n1,x,7.0%,x,x,0.8%,x
O=C(Cc1ccccc1)Nc1ccccc1N1CCCC1,0.0%,u,-5.5%,u,u,i
CCOc1c(OC(C)=O)ccc(/C=C/c2ccc3cccc(OC)c3n2)c1[N+](=O)[O-],-25.4%,16.4µM*,-18.7%,16.4µM*,u,i
CCCCNS(=O)(=O)NC(=O)C1=C(N2CCCC2)COC1=O,18.2%,-0.9%,13.0%,u,9.6%,i
Cc1ccc2c(c1)c1c(c(=O)n(-c3ccccc3)c(=O)n1CC(=O)c1ccc(F)cc1)n2C,x,3.6%,x,i,1.5%,i
Cc1cccc(N2CCN(C(=O)COc3cc4oc(=O)cc(C)c4cc3Cl)CC2)c1C,9.8%,-12.5%,10.4%,i,-24.6%,i
O=C(NC(=S)Nc1ccccn1)c1ccc(-c2ccccc2)cc1,-20.9%,18.4µM*,-11.2%,i,20.6µM*,i
CC(C)c1ccc2nc(N)sc2c1,-6.9%,25.9µM*,-7.6%,i,20.1%,i
O=C(NCCc1c[nH]c2ccccc12)C(=O)NCC1OCCCN1S(=O)(=O)c1ccc(F)cc1 (configuration not stated),-8.1%,u,-12.8%,u,18.4µM*,i
O=C(CSc1nnc(-c2ccccc2)o1)c1ccc2c(c1)OCCO2,-3.6%,u,2.8%,i,16.4µM*,i
Cc1ccc(CC(=O)NCc2nc(-c3ccccc3)no2)cc1,x,-19.7%,x,x,1.0%,x
COc1ccc2[nH]c(=O)c(CN(Cc3cccs3)Cc3nnnn3C(C)(C)C)cc2c1,u,23.1µM*,-13.2%,u,u,i
CCOC(=O)c1cccc(Nc2nc(-c3cccnc3)nc3ccccc23)c1,u,10.3µM*,20.6µM*,u,23.1µM*,u
Cc1c2cnn(CC(=O)Nc3ccc(F)cc3F)c(=O)c2c(C)n1Cc1cccc(Cl)c1,x,u,x,i,-26.3%,i
COc1ccc(C2=NS(=O)(=O)N(C)C(C(=O)Nc3ccc4c(c3)OCO4)=C2)cc1,-11.6%,8.2µM*,-6.5%,i,16.4µM*,i
Cc1c(NC(=O)C(=O)/C=C(/O)c2ccccc2)c(=O)n(-c2ccccc2)n1C,8.3%,10.2%,7.5%,u,4.3%,i
CC1CCN(S(=O)(=O)c2ccc(C(=O)N3CCCC(C(F)(F)F)C3)cc2)CC1 (configuration not stated),-0.8%,u,-1.7%,u,18.4µM*,u
COc1ccc2c3n(nc2c1)CCN=C3c1ccc(C)cc1,-13.8%,u,0.2%,u,16.4µM*,i
Cc1ccc(F)c([C@H]2[C@@H]3C=CCC[C@@]3(C)C(=O)N2Cc2ccccc2)c1,-2.8%,u,-3.8%,i,u,i
COc1cc(OC)cc(C(=O)Nc2ccc(C(=O)c3ccncc3)cc2)c1,-17.2%,u,1.2%,i,u,i
Cc1ccccc1CNC(=O)c1ccc(CSCc2ccccc2)cc1,-3.1%,20.6µM*,-4.7%,i,u,i
COCCCNC(=O)c1sc2nc(C)c(C(=O)Nc3ccc(Cl)cc3)c(-c3ccc(Br)cc3)c2c1N,x,-23.3%,x,u,u,i
Cc1ccc(S(=O)(=O)N2CCN(CCOc3c(Cl)cccc3Cl)CC2)cc1C,15.4%,u,14.2%,i,20.6µM*,i
COc1ccc(Nc2nc(NCc3ccco3)nc(N)c2[N+](=O)[O-])cc1,7.1%,-14.6%,0.5%,i,11.2%,i
SMILES,HT1080 IDH1KD tx,TDP1 cell noCPT,HT1080-NT tox,KB-V1 MDR tox,DT40 TDP1 CPT,KB-3-1 tox
CCc1ccccc1NC(=O)CN1CCCN(Cc2cc(C)ccc2C)S1(=O)=O,x,16.4µM*,x,i,14.6µM*,i
Cc1ccc(S(=O)(=O)NCCC(=O)Nc2cc(S(=O)(=O)N(C)C)ccc2C)cc1C,1.2%,16.4µM*,5.8%,i,-16.9%,i
COc1ccc(-c2cc(C(=O)N3CCN(c4ccccc4O)CC3)c3ccccc3n2)cc1OC,-29.3%,18.4µM*,-27.1%,u,u,u
CN(C)c1ncnc2c1nnn2C1OC(CO)C(O)C1O (configuration not stated),0.461µM*,0.326µM*,0.581µM*,1.64µM*,0.581µM*,i
COc1cccc(CNC(=O)C2CCN(C(=O)c3cnn(-c4ccccc4)c3-n3cccc3)CC2)c1,x,u,x,i,u,i
CC1CN(S(=O)(=O)c2cccc(C(=O)NCCC3=CCCCC3)c2)CC(C)O1 (configuration not stated),5.3%,20.6µM*,6.0%,i,11.6µM*,i
C[C@@H]1COc2cc(N3CCN(Cc4ccccc4F)CC3)ccc2S(=O)(=O)N1,0.3%,-11.7%,-6.3%,i,-0.8%,i
COc1ccc(NC(=O)CC2Nc3ccccc3NC2=O)cc1 (configuration not stated),x,23.1µM*,x,i,u,i
Cc1ccc(-c2noc(N=O)c2NO)cc1,u,23.1µM*,u,i,20.6µM*,i
O=C(O)c1cccc(COc2ccc3c(c2)CCC3)c1,-3.3%,-9.6%,-9.8%,i,-6.9%,i
CCOc1ccc(/C=N/NC(=O)Cc2ccccc2)cc1CN1CC2CC(C1)c1cccc(=O)n1C2 (configuration not stated),u,20.6µM*,-28.6%,i,u,i
O=C(NCc1ccc2c(c1)CCN2C(=O)c1ccccc1)c1ccco1,x,u,x,i,u,i
CCn1c(Oc2cccc(Br)c2)nc2c1c(=O)n(C)c(=O)n2C,-13.9%,-23.2%,-2.9%,i,-0.4%,i
CCCOc1ccc(C(=O)Nc2nonc2-c2ccc(OCC)cc2)cc1,x,-22.6%,x,x,-3.2%,x
